Source: PubChem
Sampled rows, rich in hits. Any-hit rate of the full collection: about 6.7%.
Pf Dd2 growth – inhibitors of Plasmodium falciparum Dd2 growth | P. falciparum Dd2 growth, SYBR Green, 72 h; hits give low values | AID 1159554 | actives 2.3% (n = 94,000) | activity change, % at 10 µM; in the data active = activity change below about -80%; inconclusive = no clear call, values can overlap the other calls
C diff HTS – C. difficile growth inhibition | Clostridium difficile clinical isolate growth, OD600, 24 h; hits give low values | growth activity, negative = inhibition, % at 16 µg/mL (by protocol) | actives 0.25% (n = 86,000) | AID 1259249;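 active = mean growth activity at or below -80% and every replicate also at or below -80%; inconclusive = mean at or below -80% but some replicate above -80%; inactive = mean growth activity above -80%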;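 also: 0% = DMSO wells and -100% = levofloxacin 16 µg/mL wells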
T cruzi growth – T. cruzi proliferation inhibition; T. cruzi beta-gal in NIH3T3, GalScreen luminescence, 90 h; inhibition, % at 8.34 µM; actives 5.9% (n = 77,000);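 active = mean inhibition above about 93%, with at least 55% of replicates each passing it, limit read from the data, passing the limit was not always enough; inconclusive = only one of those two conditions holds; inactive = neither condition holds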
Active calls of the source: *; ! = a repeat was not active.

For C[C@H](CO)N1C[C@H](C)[C@H](CN(C)Cc2ccc(F)cc2)Oc2ncc(-c3cc4ccccc4o3)cc2C1=O the results were Pf Dd2 growth -38 and C diff HTS 19.
For C[C@@H]1CN([C@@H](C)CO)C(=O)Cc2cc(NC(=O)CCC(F)(F)F)ccc2O[C@@H]1CN(C)Cc1ccccc1 the results were Pf Dd2 growth -27, C diff HTS -3 and T cruzi growth 43.
C[C@H](CO)N1C[C@H](C)[C@H](CN(C)S(=O)(=O)c2ccc(F)cc2)Oc2c(NC(=O)CCCCCC(=O)Nc3ccccc3N)cccc2C1=O was read as Pf Dd2 growth -83* and C diff HTS -8.
Screening O=C(c1ccccc1F)N1CC(=O)N2[C@H](C1)[C@@H](c1ccc(-c3ccc(F)cc3)cc1)[C@@H]2CO returned Pf Dd2 growth -89* and C diff HTS -9.
`O=C(C[C@@H]1C[C@H]2c3cc(NS(=O)(=O)c4ccc(F)cc4)ccc3O[C@H]2[C@H](CO)O1)NCc1ccccc1F` gave Pf Dd2 growth -11, C diff HTS -3 and T cruzi growth -71.
For COc1ccc(S(=O)(=O)Nc2cccc3c2O[C@H](CN(C)Cc2ccc(C(=O)Nc4ccccc4N)cc2)[C@H](C)CN([C@@H](C)CO)C3=O)cc1 the results were Pf Dd2 growth -86*, C diff HTS 2 and T cruzi growth 95.
Screening CCC(=O)N1CC2(CCN(Cc3ccc(Cl)cc3)CC2)c2c(n(C)c3cc(OC)ccc23)[C@H]1CO returned Pf Dd2 growth -83* and C diff HTS -2.
Screening O=S(=O)(c1ccccc1)N1C[C@@H]2N[C@H](C1)C2c1ccc(-c2ccc(F)cc2)cc1 (stereo partly drawn) returned Pf Dd2 growth -84*! and C diff HTS 9.
For C[C@@H]1CN([C@@H](C)CO)C(=O)c2cccc(NC(=O)NC3CCCCC3)c2O[C@@H]1CN(C)Cc1ccc(Cl)c(Cl)c1 the results were Pf Dd2 growth -10, C diff HTS 3 and T cruzi growth 40.
`CCC(=O)N1C[C@@H](C)[C@H](OC)CN(C)C(=O)c2cc(NC(=O)c3cc(C)on3)ccc2OC[C@H]1C` gave T cruzi growth 3.
CCC(=O)N1[C@H](CO)[C@@H](c2ccccc2)C12CN(C(=O)c1ccc(F)cc1)C2 was read as Pf Dd2 growth 22 and C diff HTS -6.
For C[C@H]1CN([C@@H](C)CO)S(=O)(=O)c2ccc(Br)cc2O[C@@H]1CN(C)S(=O)(=O)c1ccccc1 the results were Pf Dd2 growth 27 and C diff HTS 7.
For C[C@@H]1CCCCO[C@H](CN(C)S(=O)(=O)c2ccc(Cl)cc2)[C@H](C)CN([C@@H](C)CO)C(=O)c2cc(NS(=O)(=O)c3ccc(F)cc3)ccc2O1 the results were Pf Dd2 growth -58, C diff HTS 4 and T cruzi growth 73.
`COc1ccc2c3c([nH]c2c1)[C@H](CO)N(Cc1ccncc1)CC31CN(Cc2ccc(-c3ccccn3)cc2)C1` gave Pf Dd2 growth -89* and C diff HTS 5.
Screening C[C@@H]1CN([C@@H](C)CO)C(=O)c2cc(C#Cc3ccccc3)cnc2O[C@@H]1CN(C)C(=O)c1ccccc1F returned Pf Dd2 growth -45, C diff HTS -10 and T cruzi growth -7.
For Cc1ccccc1-c1ccc(C2[C@H]3CNC[C@@H]2N3C(=O)Nc2ccc(Cl)cc2)cc1 (stereo partly drawn) the results were Pf Dd2 growth 14 and C diff HTS -97*!.
For COc1cccc(-c2ccc3n(c2=O)C[C@@H]2[C@@H](CO)[C@H](C(=O)NC4CCCC4)[C@H]3N2C)c1 the results were Pf Dd2 growth -3, C diff HTS 3 and T cruzi growth 29.
COc1ccccc1CNC(=O)C[C@@H]1CC[C@H]2[C@@H](COC[C@H](O)CN2Cc2cccc(-c3ccncc3)c2)O1 was read as C diff HTS 2 and T cruzi growth 92.
For CCC(=O)Nc1ccc2c(c1)C(=O)N(C)C[C@H](OC)[C@H](C)CN(CCc1ccccc1)[C@@H](C)CO2 the results were Pf Dd2 growth 17 and T cruzi growth 21.
`C[C@@H]1CCCCO[C@H](CN(C)C(=O)NC2CCCCC2)[C@@H](C)CN([C@H](C)CO)C(=O)c2cc(NC(=O)c3ccncc3)ccc2O1` gave Pf Dd2 growth 39, C diff HTS 2 and T cruzi growth 15.
For COCC(=O)N1CCC2(CC1)CN(Cc1ccccc1Cl)[C@H](CO)c1[nH]c3cc(OC)ccc3c12 the results were Pf Dd2 growth -83* and C diff HTS -3.
`C[C@H](CO)N1C[C@H](C)[C@H](CN(C)Cc2ccccn2)Oc2cc(C#C[C@@H](C)O)ccc2S1(=O)=O` gave Pf Dd2 growth 20, C diff HTS 8 and T cruzi growth -10.
For COc1ccc2c3c([nH]c2c1)[C@H](CO)N(C(=O)Nc1cccc(F)c1)CC31CCN(S(=O)(=O)c2cccc(C)c2)CC1 the results were Pf Dd2 growth -82* and C diff HTS -11.
CC(C)NC(=O)N1C[C@@H]2[C@H](c3ccccc31)[C@H](CO)N2Cc1ccccc1 was read as Pf Dd2 growth 0, C diff HTS 2 and T cruzi growth 45.
`C[C@H]1CN([C@@H](C)CO)C(=O)c2cccc(NC(=O)Nc3cccc4ccccc34)c2O[C@@H]1CN(C)C(=O)Nc1ccccc1` gave Pf Dd2 growth -12, C diff HTS -1 and T cruzi growth 81.
Screening OC[C@H]1[C@H](c2ccc(-c3ccccc3)cc2)[C@H]2CN(CCC(F)(F)F)CCCCN21 returned Pf Dd2 growth 21, C diff HTS 9 and T cruzi growth 84.
O=C(C[C@H]1CC[C@@H]2[C@H](COC[C@H](O)CN2S(=O)(=O)c2ccc(Cl)cc2)O1)NCc1ccc(Cl)c(Cl)c1 was read as Pf Dd2 growth -8 and T cruzi growth 74.
`C[C@H]1CCCCO[C@@H](CN(C)Cc2ccc(C(=O)O)cc2)[C@@H](C)CN([C@@H](C)CO)C(=O)c2cc(N(C)C)ccc2O1` gave Pf Dd2 growth 26, C diff HTS 2 and T cruzi growth 5.
`C[C@@H]1CCCCO[C@H](CN(C)S(=O)(=O)c2ccc(Cl)cc2)[C@@H](C)CN([C@@H](C)CO)C(=O)c2cc(NC(=O)Nc3cccc4ccccc34)ccc2O1` gave Pf Dd2 growth -81*, C diff HTS -1 and T cruzi growth 95.
For C[C@@H]1CN([C@@H](C)CO)C(=O)c2cc(NS(=O)(=O)c3ccccc3)ccc2O[C@@H](C)CCCCO[C@@H]1CN(C)C(=O)Nc1ccccc1 the results were Pf Dd2 growth -56.
For CCCC#Cc1cnc2c(c1)C(=O)N([C@H](C)CO)C[C@H](C)[C@@H](CN(C)C(=O)C1CCCCC1)O2 the results were Pf Dd2 growth 8, C diff HTS -1 and T cruzi growth -89.
CN1c2ccc(-c3ccc(F)cc3)cc2[C@H]2[C@H](CCN2C(=O)Nc2cc(F)ccc2F)[C@H]1CO was read as Pf Dd2 growth -8, C diff HTS 56 and T cruzi growth 15.
Cc1ccc(-c2ccc([C@@H]3[C@H](CO)N4CCCCN(C(=O)Nc5cccc(F)c5)C[C@@H]34)cc2)cc1 was read as Pf Dd2 growth -42, C diff HTS -98* and T cruzi growth 81.
